Measured values published in the supplement of paper PMC6555819.

Each sequence was assayed on VDR:RXRa (NR concentration 270 nM, RXRa partner concentration 90 nM) (assay: PBM binding z-score (relative to random genomic background probes); higher = stronger binding; sequences stand for … in GC…GCGATTGACAGCGTAGAATGAAGG).
Method: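 Protein-binding microarray (Agilent 4x180K custom design, double-stranded 60-nt probes: 5' GC cap, 34-nt variable region, 24-nt constant primer region; full probe sequence given). Purified or IVT nuclear receptor:RXRα heterodimers (3:1 NR:RXRα, mostly 270:90 nM) or homodimers were incubated for 1 h in PBS with 2% milk and no ligand, then detected with Alexa488 antibodies. Fluorescence from o1-orientation probes (~5 replicates averaged) was converted to z-scores against 500 random hg19 background probes. Variable regions are seed direct-repeat (DR0–DR5) sites, all their single-nucleotide variants and half-site ablations.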

Row | Sequence | PBM binding z-score
1 | CTATGTAGATTAAGGGGGTCATTCAGTTTGAAAG | 6.53
2 | CAAACTAGGTCACAGGGGTCAAAGTCCGTGCGTA | 8.24
3 | CGAACTAGGTCCCCAGGACAGTGAAGAGGTTGGA | -0.892
4 | ATATGTAGGTTAGGGTAATTCAGAAAGTAGGGAA | 1.09
5 | ATATGTAGGTAAGGGTCATTCAGAAAGTAGGGAA | 4.1
6 | ATCGAACGGTCGACGAGGTGAGTATACACCGTTT | 0.299
7 | CGTCCAACGTCAGCAGGTCAGTGAAAGCGACGTG | -0.198
8 | CGAACTAGGTCACCAGGACGGTGAAGAGGTTGGA | 1.77
9 | AGTCAAAGTTGATCTAGGTAACGTAAGATATGCT | 0.0495
10 | CGTCAAAGTTCAAGCTAACGTAACAGAAAGCAGC | 4.18
11 | CCGACTGGGGCAAAGGTTACGATACTCAGTACGA | 1.61
12 | AGAATGAGGTTACCAAAGATCAGTGAAACGCTTG | 1.45
13 | CGTCCAAGGGCAGCAGGTCAGTGAAAGCGACGTG | 0.17
14 | TCGAGTAGGTTACGGGGGTATTCAGGGATGAAGA | 2.64
15 | CAATCTAGGTCACAGAGGTCAAAGTCCGTGCGTA | 8.07
16 | CGTCAAAGTTCAAGGTTACGTAACAGAAAGCAGC | 4.31
17 | CCTTACGGGTCAAGGTTATCGCACGGGTGGTACG | 3.69
18 | CAACCTAGGTCACCGGAAGGTCAAAGTCCGCATG | 6.51
19 | GCATATAGGTAATTCAAGGTGAAAGTCCGATTGT | 0.627
20 | CCAGACAGGTGAAAGGTAACTCACTCTGGTACGC | 0.767

Row | Sequence | PBM binding z-score
21 | ATATGTAGGTTACATCCGGGTCATTCTGGCTATG | 3.69
22 | CAAAGTAGGTCAAGGTCAAAGTCGGTTTGTGCCA | 5.27
23 | CCTAGTTGGTCAGGAAGTCACACACCGGATATGA | 0.604
24 | TCTAGCTGGTCAAAGGTCACACACTCGAAATGCG | 5.36
25 | ATCTCTAGGTAAATGTTCAGTGAATCCCGAGGAT | -0.0606
26 | CTCGAAAGGTCGTGCTTAGGTGAGTATACCAAAC | 3.36
27 | ATATGTAGCTTAGGGTCATTCAGAAAGTAGGGAA | 4.27
28 | ATGGAAAGGTCGTGAGGTGAGTATACAGAAAGGC | 4
29 | ATATGTAGGTTAGGCTCATTCAGAAAGTAGGGAA | -0.124
30 | CCGAGTAGGTTACGAGGGGGCATGCAGTGCGAAT | 4.63
31 | ATATGTAGGATATCGGGTCATTCAGTTTGCGCAT | 4.94
32 | ATCGAAAGGTCGCAGGTGAGTATACCCACCCGAA | 3.2
33 | TGAATGAGGTTTAAGATCAGGGAACGTGGCGTCG | -0.255
34 | TAGCCTAGGTCATTGGGCTAGTATAGTACGCATC | 2.03
35 | CCTACTGGGCCAAGGTCATTGAGCAGTCAAAGCA | 3.07
36 | CTATGTAGGTTAATGGGGTCATTCAGTTTGAAAG | 7.83
37 | CGAACTAGGTCACCAGGGCAGTGAAGAGGTTGGA | 2.32
38 | CAAACCAGGTCACGAAAGGTCAAAGTCGAATGAC | 7.16
39 | GATACAGGGTCAAGGCCAGAGTACGCGTATTGAT | 4.28
40 | CCTGCTAGGACAATGGTCAGCTAAAGCAGCTCGC | -0.832
